Nine compounds from PubChem BioAssay (NCATS) can be followed below.

Assay [1] is described as follows: Drug repurposing screens with cells derived from glioblastoma tumor samples (AID 1345199). For activity, negative = cell killing: % is set by controls: 0 for no effect and ±100 for the full control effect. Note: nearly all actives have a fitted effect of over 40% in size. Note: potency is the fitted concentration of half-maximal effect. As to conditions: GBM patient neurospheres viability, ATP luminescence, 48 h. Summed up:
(§1)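 Primary testing used CD133+ neurospheres from four GBM patients, seven concentrations, 48 h exposure and ATP-based viability; confirmation added three slower-growing patient lines.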

Assay [2] deals with astro (control astrocytes). The assay is described as above. The following applies: viability, ATP luminescence, 48 h; series mostly up to 45.9 µM. Summed up: as §1
The target of assay [3] is Nuclear receptor subfamily 1 group I member 2 (Rattus norvegicus) (UniProt Q9R1A7). Briefly: qHTS assay for small molecule activators of the rat pregnane X receptor (rPXR) signaling pathway (AID 651751; call rule not given here; note: 0% is about no effect). The following applies: rPXR reporter cells, luciferase (One-Glo), 24 h. (qHTS replaces the single test concentration by a dilution series.)
Where [4] appears, read: at 45.9 µM (top of the series), tumour line B.
Where [5] appears, read: at 45.9 µM (top of the series), tumour line D.
Where [6] appears, read: at 46.1 µM (top of the series), tumour line C.

SMILES strings stand for the structures. Unmarked numbers belong to inactive results. Results filed as inconclusive are left out. Activity calls are given as the source filed them. Unless noted, calls come from the whole dose curve; as a rule, active = well fitted inhibition curve with a large enough effect; inconclusive = small, poorly fitted or top-dose-only effect; inactive = flat fitted curve, though single readings scatter.

Nuclear receptor subfamily 1 group I member 2 (Rattus norvegicus), sequence (Q9R1A7 whole entry, looked up): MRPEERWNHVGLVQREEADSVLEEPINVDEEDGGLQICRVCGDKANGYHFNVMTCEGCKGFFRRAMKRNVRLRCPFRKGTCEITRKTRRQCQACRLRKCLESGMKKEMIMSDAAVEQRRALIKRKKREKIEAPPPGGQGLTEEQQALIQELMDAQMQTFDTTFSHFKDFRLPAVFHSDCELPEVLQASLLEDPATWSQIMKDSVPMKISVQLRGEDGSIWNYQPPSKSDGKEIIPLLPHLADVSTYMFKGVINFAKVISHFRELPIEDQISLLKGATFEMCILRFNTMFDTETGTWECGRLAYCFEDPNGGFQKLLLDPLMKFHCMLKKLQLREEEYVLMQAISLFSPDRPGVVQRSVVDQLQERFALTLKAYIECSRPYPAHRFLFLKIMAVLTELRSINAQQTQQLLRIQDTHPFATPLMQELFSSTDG

Turning to `CO/N=C(\C(=O)N[C@@H]1C(=O)N2C(C(=O)[O-])=C(C[n+]3cccc4c3CCC4)CS[C@H]12)c1csc(N)n1`, in assay [1] (tumour line C), the Potency is 23.1 µM (active).

For the compound `CO[C@H]1C[C@H](O[C@@H]2/C(C)=C/C[C@@H]3C[C@@H](C[C@]4(CC[C@H](C)[C@@H](C5CCCCC5)O4)O3)OC(=O)[C@@H]3C=C(C)/C(=N/O)[C@H]4OC/C(=C\C=C\[C@@H]2C)[C@]43O)O[C@@H](C)[C@@H]1O`, the Potency in assay [1] (tumour line D) was 20 µM (active).

Consider `CC(C)(C)NC[C@H](O)COc1ccccc1C1CCCC1`, for which the Potency in assay [1] (tumour line D) is 12.6 µM (active).

As to `COc1ccc(-c2noc(CC(=O)O)c2-c2ccc(OC)cc2)cc1`, the activity, negative = cell killing in assay [1] (setting [4]) was -13.4%; in assay [1] (setting [5]), -6.66%; in assay [1] (setting [6]), -18%. The Potency result in assay [2] is “inactive”.

Take `CC1CC(O)CC(C)(C)C1` (stereo not drawn): the figures for the activity, negative = cell killing in assay [1] (setting [4]), in assay [1] (setting [5]) and in assay [1] (setting [6]) were -5.77%, -9.42% and -22%, respectively. Further, in assay [2], the Potency entry was “inactive”.

As to `Cc1cc(C)c(NC(=O)C[C@H](CC(=O)O)c2cccc3ccccc23)c(C(=O)N2CCC3(CCCC3)CC2)c1`, the figures for the activity, negative = cell killing in assay [1] (setting [4]), in assay [1] (setting [5]) and in assay [1] (setting [6]) were -14%, 2.34% and -29.7%, respectively. The Potency entry in assay [2] is “inactive”.

For `CC/C=C\C/C=C\C/C=C\C/C=C\C/C=C\C/C=C\CCC(=O)O`, the figures for the activity, negative = cell killing in assay [1] (setting [4]), in assay [1] (setting [5]) and in assay [1] (setting [6]) were -3.27%, -12.5% and -20.7%, respectively. Further, in assay [2], the Potency result was “inactive”.

Regarding `C=CC(C)(O)CC/C=C(\C)CCC=C(C)C` (stereo not drawn), the activity, negative = cell killing in assay [1] (setting [4]) is -7.36%; in assay [1] (setting [5]), -9.56%; in assay [1] (at 46 µM (top of the series), tumour line A), -15.8%. Also, the Potency entry in assay [2] is “inactive”. For the same compound, the max response in assay [3] is 14.8%.

Take `CCOc1ccc(S(=O)(=O)O)c2cccnc12`: the activity, negative = cell killing is -12% in assay [1] (setting [4]), -2.86% in assay [1] (setting [5]) and -26.7% in assay [1] (setting [6]). Further, the Potency result in assay [2] was “inactive”.
